Here are results for 40 molecules from PubChem BioAssay (NCI).

The structures appear in SMILES notation. Where “and” joins values, the source holds several entries; their conditions need not be identical. Equal entries are not always repeated. This is part of a sample that, as a whole, favours compounds with a hit. Of some 83,000 tested, about 20% had one in any assay.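 In brief: 96-well plates, 48 h treatment, single concentration, percent growth endpoint.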 Values without a mark were called inactive. Calls of active or inactive are those of the source. The calls were made as follows: active = growth percent below 10; inactive = the rest.

In this test the test system is MDA-MB-468 breast. The experiment in a line: NCI-60 one-dose screen, 48 h (100 = growth as untreated, 0 = no growth, -100 = all killed). The following applies: 10 µM unless noted.
Consider `COc1ccc2cc(C(=O)c3coc4ccc(O)cc34)ccc2c1`, for which the growth is 126%.

On to `COc1ccccc1N1CCN(C2=NN=C(c3cccc(Cl)c3)c3ccccc3C2)CC1`, for which the growth was -1.01% (active).

With `CCCCNNC(=O)c1ccc(-c2cccc(F)c2F)cc1`, the growth is -4.26% (active).

For the molecule `CC(C)(C)c1ccc(S(=O)(=O)Oc2ccc(NC(=O)C3CCCCC3)cc2)cc1`, the growth is 28.2%.

As for `CC(CN1CCCCC1)NC(=O)c1scnc1-c1ccccc1` (stereo not given), the growth is 111%.

In the case of `COc1cc2c(cc1OC)C1(C)N(CC2)C(=O)OC1(C)C` (stereo not given), the growth was 93.1%.

With `COc1cc2nc(NC3CCCC3)nc(NC3CCN(C(C)C)CC3)c2cc1OC`, the growth was 45.4%.

For the molecule `Nc1cc(C(=O)NC[C@H]2CN(c3ccc(N4CCC(C(=O)O)CC4)cc3)C(=O)O2)ccc1Cl`, the growth was 99.4%.

Turning to `O=C(CC(c1ccccc1)N1CCOCC1)c1ccccc1` (stereo not given), the growth was 73.4%.

Regarding `COc1cc(C(C)c2ccc3c(ccn3C)c2)cc(OC)c1OC` (stereo not given), the growth was 51.9%.

As for `CCNCCNc1cc(-c2ccc(F)cc2)c(C#N)c2nc3ccccc3n12`, the growth is -8.31% (active).

As to `COc1ccc(-c2nn(-c3cccc(Cl)c3)cc2-c2c(C#N)c(=O)n3[nH]c(-c4ccc(C)cc4)nc3c2C#N)cc1`, the growth is -1.87% (active).

As for `C=CCc1cc(C)ccc1NC(C(=O)NCC(=O)OC)c1ccccc1` (stereo not given), the growth is 111%.

For `O=C(CSc1nccc(Nc2cccc3ccccc23)n1)c1ccc(Cl)cc1`, the growth was 98.5%.

Take `CCc1cccc2c3c(sc12)C(c1ccc(Cl)cc1)C(C#N)=C(/N=C/c1ccc(Cl)cc1)O3` (stereo not given): the growth was -16.3% (active).

On to `CCCCCCCC/C=C\CCCCCCCCOc1ccc(CC(=O)NCC[N+]2(C)CCCC2)cc1`, for which the growth was 33.5%.

For the molecule `CN(C)CCCNc1c2ccccc2nc2c1oc1ccc(Cl)cc12`, the growth was 5.14% (active).

For `COc1ccc(-c2c3c(nc4n[nH]c(-c5ccc(Cl)cc5)c24)-c2ccccc2C(=O)C3=O)cc1`, the growth is -9.02% (active).

`COc1cc2c(cc1OC)C(Sc1ccc(F)cc1)c1c(nc(N)c(C#N)c1N)O2` (stereo not given): the growth was -56.4% (active).

Take `O=C(CCN1CCCC1)Nc1ccc2c(Nc3ccccc3)c3ccccc3nc2c1`: the growth is -14.9% (active).

`C[n+]1c(/C=C\C=C\N2CCCCC2)sc2ccccc21`: the growth was -17% (active).

For the molecule `N#Cc1cnn(-c2nc3c(Cl)cccc3s2)c1N`, the growth is 85.3%.

As for `N=C(N)c1ccc(-c2ccc(-c3ccccc3)o2)o1`, the growth was 14.3%.

As to `CC(C)CCOC(=O)c1ccccc1`, the growth is 115%.

As for `O=C(CSc1nnc(-c2ccccc2)o1)Nc1ccc(C(=O)/C=C/c2ccccc2)cc1`, the growth is 58.3%.

`Cc1ccc2c(c1)c(Sc1ccc(C(=O)NO)cc1)c1n2CN(C)CC1`: the growth is -19.3% (active).

Take `COC(=O)CCC1=C(CC(=O)OC)C(C)=N/C1=C\c1[nH]c(-c2ccc[nH]2)cc1OC`: the growth is 61.9%.

In the case of `COc1ccc2c(c1)C(=O)/C(=C/c1ncc([N+](=O)[O-])n1C)O2`, the growth is -12.4% (active).

On to `O=C(Nc1ccccc1C(F)(F)F)C1=NCCCCN1`, for which the growth is 94.8%.

For the molecule `O=C(/C=C/c1ccc(F)cc1)c1ccc(O)cc1`, the growth is 83%.

For the molecule `C#Cc1nc(C2=C(C)C(O)CC2)cs1` (stereo not given), the growth is -91.7% (active).

Regarding `Cc1ccc2sc3c(NCCCN)nc4ccccc4c3c(=O)c2c1`, the growth was -6.52% (active).

As to `CC(C)(C)CC1(C)NC(=O)NC1=O` (stereo not given), the growth is 96.1%.

On to `COC(=O)Nc1nc2ccc(Sc3ccccc3)cc2[nH]1`, for which the growth is -3.91% (active).

As for `C/C(=N\NC(N)=S)c1nc2ccc(Cl)cc2[nH]1`, the growth was 44.2%.

Regarding `c1cc2nc(-c3cn[nH]c3)c3c(c2cc1-c1cn[nH]c1)C1CCC3C1` (stereo not given), the growth is 78.9%.

Take `Cc1ccc(-c2cc(-c3ccc(N(C)C)cc3)n3c(n2)nc2ccccc23)cc1`: the growth was -0.434% (active).

Turning to `NNc1ccc2ccccc2c1`, the growth was 83.7% and 88.7%.

With `N#CC1=C(N)Oc2c(sc3c(F)cccc23)C1c1ccc([N+](=O)[O-])cc1` (stereo not given), the growth was -41.6% (active).

As to `O=C(N=Nc1c(O)[nH]c2ccccc12)Nc1ccccc1Cl`, the growth is 11.5%.
